# Reference: PubChem BioAssay AID743100 (Vanderbilt Specialized Chemistry Center, 2013)
# Values without a mark were called inactive. Activity calls are given as the source filed them.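 The calls were made as follows: active = calcium response above 60% of the acetylcholine maximum at human M5, as a positive modulator; inactive = the rest.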
# Target: Muscarinic acetylcholine receptor M5 (Homo sapiens) (UniProt P08912)
# Assay: potentiators of ACh response at human M5 – cell-based, single concentration, CHO-K1 hM5, calcium flux (AID 743100)
# Details: CHO-K1 hM5, Fluo-4 calcium flux, ACh EC20, hits give high values; at 10 µM unless noted
# Sequence of Muscarinic acetylcholine receptor M5 (Homo sapiens) (P08912 whole entry, looked up): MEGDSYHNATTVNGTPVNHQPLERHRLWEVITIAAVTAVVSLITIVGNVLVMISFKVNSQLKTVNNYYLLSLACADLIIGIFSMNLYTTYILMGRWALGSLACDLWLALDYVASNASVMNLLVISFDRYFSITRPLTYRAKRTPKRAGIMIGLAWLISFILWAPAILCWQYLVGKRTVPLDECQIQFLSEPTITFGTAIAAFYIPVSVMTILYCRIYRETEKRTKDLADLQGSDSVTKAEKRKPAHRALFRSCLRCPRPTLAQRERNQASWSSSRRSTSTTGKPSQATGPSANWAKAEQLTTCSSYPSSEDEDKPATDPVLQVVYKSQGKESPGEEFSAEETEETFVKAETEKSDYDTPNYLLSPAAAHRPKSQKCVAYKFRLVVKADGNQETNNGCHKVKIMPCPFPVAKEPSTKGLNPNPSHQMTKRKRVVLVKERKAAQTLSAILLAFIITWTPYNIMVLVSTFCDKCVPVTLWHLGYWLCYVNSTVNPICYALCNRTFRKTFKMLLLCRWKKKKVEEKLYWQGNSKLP
row,Structure (SMILES),% ACh max response
1,CCNC(=O)C1(Cc2ccccc2)CCN(S(=O)(=O)c2ccc3occc3c2)CC1,22.2%
2,CCN(Cc1ccccc1C(F)(F)F)C(=O)C1CCN(S(=O)(=O)c2ccc3cn[nH]c3c2)CC1,84.2% (active)
3,CCN(Cc1ccccc1OC(F)(F)F)C(=O)C1CCN(S(=O)(=O)c2ccc3cn[nH]c3c2)CC1,73.2% (active)
4,CCN(Cc1ccccn1)C(=O)C1CCN(S(=O)(=O)c2ccc3cn[nH]c3c2)CC1,35.1%
5,CCN(CC1CCN(S(=O)(=O)c2ccc3c(c2)OCCO3)CC1)C(=O)c1ccccc1,11.3%
6,CCN(Cc1ccccc1C(F)(F)F)C(=O)C1CCN(S(=O)(=O)c2ccc(-n3cccn3)cc2)CC1,81.9% (active)
7,CCN(Cc1ccccc1F)C(=O)C1CCN(S(=O)(=O)c2ccc3cn[nH]c3c2)CC1,69.8% (active)
8,CCN(Cc1ccccc1C)C(=O)C1CCN(S(=O)(=O)c2ccc3cn[nH]c3c2)CC1,85.1% (active)
9,CCN(Cc1ccccc1)C(=O)C1CCN(S(=O)(=O)c2ccc3c(cnn3C)c2)CC1,63.3% (active)
10,CCN(Cc1ccccc1)C(=O)C1CCN(S(=O)(=O)Cc2ccc(Cl)cc2)CC1,16% [at 30 µM]
11,CCN(Cc1ccccc1)C(=O)C1CCN(S(=O)(=O)c2ccncc2)CC1,24.6% (active)
12,CCN(Cc1ccccc1C(F)(F)F)C(=O)C1(F)CCN(S(=O)(=O)c2ccc(-n3cccn3)cc2)CC1,51.8%
13,CCN(Cc1ccccc1)C(=O)C1CCN(S(=O)(=O)c2ccc(N3CCOCC3)nc2)CC1,70% [at 30 µM] (active)
14,CCN(C(=O)C1CCN(S(=O)(=O)c2ccc3c(c2)CCO3)CC1)[C@H](C)c1ccccc1,97.5% (active)
15,COc1ccc(S(=O)(=O)N2CCC(CN(Cc3ccccc3)C(C)=O)CC2)cc1,11.8%
16,CCN(Cc1ccccc1C(F)(F)F)C(=O)C1CCN(S(=O)(=O)c2ccc3occc3c2)CC1,84.8% (active)

row,Structure (SMILES),% ACh max response
1,CC(=O)N(Cc1ccccc1)CC1CCN(S(=O)(=O)c2ccc3cn[nH]c3c2)CC1,11.4%
2,CC(=O)N(Cc1ccccc1)CC1CCN(S(=O)(=O)c2ccc3c(c2)OCCO3)CC1,7.56%
3,CCN(CC1CCN(S(=O)(=O)c2ccc(OC)cc2)CC1)C(=O)c1ccccc1,15.2%
4,COc1ccc(S(=O)(=O)N2CCC(C(=O)N(C)Cc3ccccc3)CC2)cc1,64.5% [at 30 µM] (active)
5,CCN(Cc1ccccc1)C(=O)C1CCN(S(=O)(=O)CC(C)(C)C)CC1,17% [at 30 µM]
6,CCN(Cc1ccccc1Cl)C(=O)C1CCN(S(=O)(=O)c2ccc3cn[nH]c3c2)CC1,90.7% (active)
7,CCN(CC1CCN(S(=O)(=O)c2cccc(OC)c2)CC1)C(=O)c1ccccc1,15.2%
8,CCN(Cc1ccccc1)C(=O)C1CCN(S(=O)(=O)c2ccc(C(C)C)cc2)CC1,66.7% [at 30 µM] (active)
9,CCN(Cc1ccc(C(F)(F)F)cc1)C(=O)C1CCN(S(=O)(=O)c2ccc3cn[nH]c3c2)CC1,24.2%
10,CCN(Cc1ccccc1)C(=O)C1CCN(S(=O)(=O)c2ccc(C(F)(F)F)cc2)CC1,62.6% [at 30 µM] (active)
11,CN(C)C(=O)C1(Cc2ccccc2)CCN(S(=O)(=O)c2ccc3occc3c2)CC1,8.49%
12,CCN(Cc1cccc(C)c1)C(=O)C1CCN(S(=O)(=O)c2ccc3cn[nH]c3c2)CC1,85.8% (active)
13,CCN(Cc1ccccc1)C(=O)C1CCN(S(=O)(=O)c2ccc(F)cc2)CC1,56.2% [at 30 µM]
14,CCN(Cc1ccccc1)C(=O)C1CCN(S(=O)(=O)c2ccc(C(C)(C)C)cc2)CC1,59.3% [at 30 µM]
15,CCN(Cc1ccccc1C(F)(F)F)C(=O)C1(F)CCN(S(=O)(=O)c2ccc3occc3c2)CC1,54%
16,CCN(Cc1ccccc1)C(=O)C1CCN(S(=O)(=O)c2ccc3ncccc3c2)CC1,63.4% [at 30 µM] (active)
